Source: PubChem BioAssay
Rows were chosen to be rich in hits. Some 1.5% of all compounds tested hit in one or more screens of this group.
PrP UTR inh: inhibition of PrP 5' UTR reporter expression; cell-based PrP 5' UTR mRNA reporter, plate reader; inhibition, % (no concentration beside the values); 340,000 tested, 0.35% active; AID 488862, 2010; in the data active means inhibition above about 52%
3CLpro inhibitor: SARS-CoV 3CLpro protease inhibitors, primary screen, biochemical, quenched FRET; Replicase polyprotein 1ab (Severe acute respiratory syndrome coronavirus), P0C6X7; recombinant SARS-CoV 3CLpro, quenched FRET peptide cleavage; inhibition, % at 6 µM; 290,000 tested, 0.14% active; AID 1706, 2009; in the data active means inhibition above about 12%
MazEF act: activators of E. coli MazEF toxin-antitoxin RNase, primary screen, biochemical, fluorescence, uHTS. FAM/BHQ RNA-DNA oligo cleavage fluorescence, 5 h. Endoribonuclease toxin MazF (Escherichia coli (strain K12)), P0AE70. activation, % at 20 µM. 350,000 tested, 0.32% active; in the data active means activation above about 50%
Target sequence (P0AE70 whole entry, looked up): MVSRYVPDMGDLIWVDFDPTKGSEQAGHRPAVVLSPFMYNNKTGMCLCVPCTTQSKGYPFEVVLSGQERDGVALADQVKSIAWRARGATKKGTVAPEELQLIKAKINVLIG
VHR inh abs: VHR1 phosphatase inhibitors, primary screen, biochemical, absorbance, uHTS; Dual specificity protein phosphatase 3 (Homo sapiens), P51452; recombinant VHR phosphatase, pNPP absorbance; inhibition, % at 13.3 µM; 290,000 tested, 0.52% active; AID 1654, 2009; in the data active means inhibition above about 50%
Target sequence (P51452 whole entry, looked up): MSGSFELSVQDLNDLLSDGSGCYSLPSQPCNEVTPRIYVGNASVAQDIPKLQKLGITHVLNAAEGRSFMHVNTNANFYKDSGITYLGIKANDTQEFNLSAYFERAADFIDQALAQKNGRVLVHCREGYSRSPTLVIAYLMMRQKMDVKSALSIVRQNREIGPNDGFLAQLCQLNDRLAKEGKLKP
PrPC surface inh: inhibitors of human cell surface prion protein PrPC, primary screen, cell-based, TR-FRET; TR-FRET read-out; inhibition, % at 13.8 µM; 370,000 tested, 0.43% active; in the data active means inhibition above about 24%
Mtb hypoxia rep: PubChem AID 1159583; M. tuberculosis hypoxia-regulated fluorescent reporter, fluorescence; fluorescence inhibition, % (no concentration beside the values); 300,000 tested, 0.1% active; in the data active means fluorescence inhibition mostly above about 23%, no sharp cut-off; inactive means mostly below about 17%
Numbers stand for hits; - = inactive; . = no result shown; + = active, no number.

SMILES | PrP UTR inh | 3CLpro inhibitor | MazEF act | VHR inh abs | PrPC surface inh | Mtb hypoxia rep
CCOC(=O)Cc1csc(NN=Cc2ccccc2OC)n1 | . | . | . | . | . | -
COC(=O)c1c(NC(=O)c2nc3ccccc3s2)sc2c1CC(C)(C)NC2(C)C | - | - | 52.7 | - | - | -
CCOc1ccc2nc(NC(=O)Nc3ccccc3)sc2c1 | - | - | - | - | - | -
CCOn1c(=O)c(-c2ccc(Br)cc2)[n+]([O-])c2ccccc21 | - | - | - | - | - | -
O=C1NC(=S)SC1=Cc1ccc2c(c1)OCO2 | - | . | - | . | - | -
N#Cc1ccc2nc(-c3ccc(CN4CCC(n5c(=O)[nH]c6ccccc65)CC4)cc3)c(-c3ccccc3)nc2c1 | . | . | . | . | - | .
COC(=O)CCCC1=CC2=C(c3ccccc3)C(=O)C(C)(OC(=O)C3CCCC3)C(=O)C2=CN1CCc1c[nH]c2ccccc12 (stereo unspecified) | - | . | 54 | - | - | -
CN1CC2C(c3ccc(C(F)(F)F)cc3)C3(c4ccccc4)CC2(C3)C1c1ccccc1 (stereo unspecified) | . | . | . | . | . | -
NC(=O)NNC1=Nc2cccc3cccc1c23 | - | - | - | - | - | -
CC(CC(=O)NCc1ccco1)=NNC(=O)COc1ccc(C)cc1 | . | . | . | . | . | -
CC1CCCN(CCCNC(=O)c2ccc(CS(=O)(=O)c3c(Cl)cccc3Cl)o2)C1 (stereo unspecified) | - | - | - | 56 | - | -
Cc1ccc(-c2cc(C(=O)NN=Cc3ccoc3)c3ccccc3n2)cc1 | . | . | . | . | . | -
CC1CCN(CCCNC(=O)C2CCC(CNS(=O)(=O)c3cccc4nsnc34)CC2)CC1 (stereo unspecified) | - | - | - | 51 | - | -
COc1ccc(SCCN2CCC(O)CCC2=O)cc1 (stereo unspecified) | . | . | . | . | . | -
COC(=O)CSc1nc2ccccc2n1CC(=O)N(C(C)C)C(C)C | - | - | - | 52 | - | -
COc1ccc(C(=O)/C=C2\Sc3ccccc3N2C)cc1 | - | - | - | - | - | -
NS(=O)(=O)c1ccc(NC(=O)c2ccc3c(c2)CCCC3)cc1 | - | - | 72 | - | - | -
O=c1[nH][nH]c2c(N=Cc3ccccc3O)ccc(F)c12 | - | - | - | 52 | . | -
Cc1cc(N/N=C/c2ccccc2O)c2ccccc2n1 | - | - | - | - | - | .
C/C(CC(=O)NCc1ccco1)=N\NC(=O)c1ccc(Cl)cc1Cl | - | - | - | 52.0 | - | .
CCN(CC)c1ccc(/C=C2\C(=O)c3ccc(C(=O)O)cc3C2=O)cc1 | - | - | 52 | - | - | -
CC[C@@H](C(=O)[C@@H](C)[C@@H](O)[C@H](C)[C@@H]1O[C@@H]([C@@H](CC)C(=O)O)CC[C@@H]1C)[C@H]1O[C@]2(C=C[C@@H](O)[C@]3(CC[C@@](C)([C@H]4CC[C@](O)(CC)[C@H](C)O4)O3)O2)[C@H](C)C[C@@H]1C | - | . | - | . | 70 | .
NC(=O)C1=CC(c2ccc(C(F)(F)F)cc2)CC(OCc2ccc(CO)cc2)O1 (stereo unspecified) | . | . | . | . | . | -
CC(C)(C)c1ccc2c(c1)OC(C(=O)N/N=C/c1ccc([N+](=O)[O-])o1)CO2 (stereo unspecified) | . | - | - | 57 | - | .
COc1ccccc1N(CC(=O)N1CCCCCC1)S(=O)(=O)c1ccc(C)cc1 | - | - | - | 50 | - | -
SMILES | PrP UTR inh | 3CLpro inhibitor | MazEF act | VHR inh abs | PrPC surface inh | Mtb hypoxia rep
COc1ccc(OC)c2[nH]c(=O)c(CCNC(C)=O)cc12 | - | - | - | - | - | -
Cc1[nH]n(-c2ccc([N+](=O)[O-])cc2)c(=O)c1C=NCCc1c[nH]c2ccccc12 | - | - | - | 55 | - | -
CCc1ccc(NC(=O)CN(c2ccc(OC)cc2)S(=O)(=O)c2c(C)[nH]c(=O)[nH]c2=O)cc1 | - | - | - | - | - | -
CC1(C)NC(=O)N(CCCOc2ccccc2Br)C1=O | - | - | - | 51 | - | .
Cc1cc(NN=Cc2ccccc2O)c2ccccc2n1 | . | . | . | . | . | 72
O=C(NCCO)c1cccc(-c2cc(Nc3ccc(OC(F)(F)F)cc3)ncn2)c1 | . | . | . | . | - | .
CCN1C(=O)C2C(c3ccc(SC4CCCCC4)cc3)N3CCC[C@@]3(C(=O)OC)C2C1=O (stereo partly specified) | . | . | . | . | . | -
c1ccc(-c2cnn3c(-c4ccccc4)c(-c4ccccc4)nc3n2)cc1 | - | - | + | - | - | -
